Data taken from PubChem BioAssay (Tox21).
Results filed as inconclusive are left out. Values without a mark were called inactive. Active and inactive are the calls of the source. The call rests on the fitted dose curve; in most records, active means well fitted cell-killing curve with a large enough effect in the repeat runs; inconclusive means weak or mixed curves, or effect the other way; inactive means flat fitted curve, though single readings scatter.

test: qHTS assay to identify small molecule antagonists of the constitutive androstane receptor (CAR) signaling pathway - cell viability counter screen (AID 1224837); settings: HepG2-CYP2B6-hCAR viability, CellTiter-Fluor, 23 h, co-treated with 50 nM CITCO; series mostly up to 92.4 µM; activity change, negative = cytotoxicity: at the top concentration; further: nearly all actives have a fitted effect of over 45% in size
Source text: National Center for Advancing Translational Sciences [NCATS]
NIH Chemical Genomics Center [NCGC]
U.S. Environmental Protection Agency [EPA]
National Institutes of Environmental Health Sciences [NIEHS]
National Toxicology Program [NTP]
U.S. Food and Drug Administration [FDA]
The constitutive androstane receptor (CAR) is a nuclear receptor which regulates multiple drug metabolizing enzymes (DMEs) and transporters. Activating CAR will generally increase the transcription and subsequent translation of CYP2B6 and CYP3A4. These two DMEs represent about 50% of the drug metabolizing potential in the body. When CAR is deactivated, the metabolizing potential in the body will decrease, subsequently increasing the toxicity in the body or lowering the therapeutic potential of a pro-drug. Recently, there have also been studies performed indicating CARs role in energy metabolism and cancer therapy. Therefore, inhibiting CARs activity could have a potential effect on diabetes and cancer. Identifying environmental toxins and compounds which modulate CAR, through the use of the Tox21 10K compound collection, will be an important step in determining the toxicity and potential therapeutic effects these factors will have on the human body. To differentiate true CAR antagonists from cytotoxic substances, the assay is multiplexed with a cell viability assay.
Tox21 Assay Protocol Summary:
A double-stable (hCAR and CYP2B6-2.2kb) transfected cell line, derived from human hepatoma (HepG2) cells, was utilized for the duration of the quantitative high-throughput screens. The HepG2-CYP2B6-hCAR cells were dispensed at 2500 cells/4 uL/well in 1536-well white solid bottom plates using a Multidrop Combi. After the assay plates were incubated at 37 C/5% CO2 for 4 hrs, 23 nL of compounds at 15 concentrations (from 5-48 columns) or positive control (from 1 to 4 columns) were transferred to the assay plates using a Pintool station. One uL of CITCO (final concentration = 50 nM) was added, using a Flying Reagent Dispenser, inside each well. After a 23 hr incubation period at 37 C/5% CO2, 1 uL of CellTiter-Fluor reagent was added into each well of the assay plates using a Flying Reagent Dispenser. The fluorescence intensity in the plates was then measured using a ViewLux plate reader.
On the % scale 0 is the no-effect control and ±100 the full control effect; potency means the concentration at half of the fitted maximal effect.

Compound | activity change, negative = cytotoxicity | Potency
CN(C)CC[C@@H](c1ccc(Cl)cc1)c1ccccn1 | -0.269% [at 42.5 µM] | –
Cc1c[nH]c(=S)[nH]c1=O | 6.95% | –
C=CCCC=C | -21.5% | –
C[C@]12C(=O)OC(=O)[C@H]1[C@H]1C=C[C@@H]2C1 | 0% | –
CCCCCCCCc1ccc(S(=O)(=O)O)cc1 | -10% | –
CCCCCCCCCCCCOCCOS(=O)(=O)O | -7.11% | –
Oc1ccccc1F | -3.7% | –
CC1(C)O[C@@H]2C[C@H]3[C@@H]4CCC5=CC(=O)CC[C@]5(C)[C@@]4(F)[C@@H](O)C[C@]3(C)[C@]2(C(=O)CCl)O1 | 0.716% [at 42.5 µM] | –
CCCCCCn1c(=O)c2c(ncn2C)n(C)c1=O | 4.25% [at 42.5 µM] | –
OCc1c2ccccc2cc2ccccc12 | -1.94% | –
O=Cc1ccc(O)c(O)c1O | -14.8% [at 42.5 µM] | –
CC1=CC(=O)CC(C)(C)C1=O | 3.35% | –
NC/C=C/C(=O)O | 3.12% [at 42.5 µM] | –
CC(C)c1ccccc1 | 6.61% | –
O=C(O)c1ccccc1Nc1cc(Cl)ccc1C(=O)O | -10.7% [at 19 µM] | –
CCCCNc1cc(C(=O)O)cc(S(N)(=O)=O)c1Oc1ccccc1 | -1.32% [at 42.5 µM] | –
CC/C=C\CCOC(=O)C(C)C | 0.276% | –
FC(F)(F)c1ccccc1 | 2.86% | –
CC(C)NCC(O)COc1ccc(CCOCC2CC2)cc1 (stereo not given) | -6.56% [at 42.5 µM] | –
O=C(O)CN(CCN(CC(=O)O)CC(=O)O)CCN(CC(=O)O)CC(=O)O | -28.8% [at 19 µM] | –

Compound | activity change, negative = cytotoxicity | Potency
Cc1cn([C@@H]2O[C@H](CO)[C@@H](O)[C@@H]2F)c(=O)[nH]c1=O | 7.84% [at 42.5 µM] | –
CCc1cc(Cl)c(OC)c(C(=O)NC[C@@H]2CCCN2CC)c1O | 2.38% [at 42.5 µM] | –
CC(C)CC(=O)OCc1ccccc1 | 1.45% | –
Cc1cc2c(s1)Nc1ccccc1N=C2N1CCN(C)CC1 | – | 3.35 µM (active)
O=C(Cl)c1cccc([N+](=O)[O-])c1 | 3.17% | –
CCOc1ccc(OCC)c(Cl)c1 | -12.6% | –
NC(=O)NS(=O)(=O)c1ccc(Cl)cc1 | 0.851% [at 42.5 µM] | –
COc1nc(C)nc(NC(=O)NS(=O)(=O)c2ccccc2OCCCl)n1 | 1.92% | –
CCN(O)CC | 0.991% | –
ICCc1ccccc1 | -14.7% | –
CCCCCCCCCCCCCCCCOP(=O)([O-])OCC[N+](C)(C)C | -3.42% [at 42.5 µM] | –
Cc1ccc(C=O)s1 | 1.13% | –
NS(=O)(=O)c1cc(-c2nn[nH]n2)c(NCc2cccs2)cc1Cl | -18.5% [at 42.5 µM] | –
CC1(C)C(=O)N(Cl)C(=O)N1Br | 4.58% | –
CCC(=O)c1ccc2c(c1)N(CCCN(C)C)c1ccccc1S2 | -10.7% [at 42.5 µM] | –
CCCNC(C)C(=O)Nc1c(C)csc1C(=O)OC (stereo not given) | 1.43% [at 42.5 µM] | –
O=C1Nc2ccc([N+](=O)[O-])cc2C1=O | -17.6% | –
CC(=O)OC1C2(C)CCC(C2)C1(C)C (stereo not given) | 4.32% | –
CC(C)C(=O)OC/C=C/c1ccccc1 | 1.28% | –
CCN(CC)CCNC(=O)COc1ccc(Cl)cc1 | 5.34% [at 42.5 µM] | –
